a7 integrin act: activates integrin-mediated alleviation for muscular dystrophy. alpha7betagal myoblasts, beta-gal FDG fluorescence, 48 h. Potency, µM (top dose mostly 38.3 µM), without a hit: top-dose activation, hits mostly activators. hit rate 0.064% among 350,000;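 note: 100% = response of the positive control SU9516; nearly all actives have a fitted effect of over 60% in size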
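alpha7betagal+/- myoblasts (passage 13, 250/well) treated 48 h at 37C with compounds at 1:260 dilution of DMSO stock. Lysed, then beta-galactosidase activity read as FDG fluorescence (ex 480/em 540) after 30 min, with pre-read for autofluorescence.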
GLP1R cytotox: cytotoxic in the GLP-1 receptor inverse agonist counter-screen | AID 624418 | HEK293 cAMP-luciferase reporter cells, luminescence, 24 h | Potency, µM (titrated, usually from 38.3 µM), for inactives: top-dose activity change, negative = inhibition, hits mostly inhibitors | hit rate 0.13% among 410,000;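 note: loss of luciferase light is scored as toxicity; % is set by controls: 0 for no effect and ±100 for the full control effect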
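A 23 nL compound transfer followed 12 hours of cell culture at 37 deg C; exposure then lasted 24 hr. Luciferase assay detection reagent was dispensed and plates read for luminescence after a 12 min room-temperature wait.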
GLP-1R agonist: activates the human GLP-1 receptor | P43220 | HEK293 GLP-1R CRE-luciferase, luminescence, 4-6 h; cells express a hypersensitive GLP-1R form | Potency, µM (series often up to 45.6 µM), for the others: top-dose activation, usual class: activators | hit rate 0.007% among 380,000 | AID 624172; note: % of control where 0% means no effect
Target sequence (P43220 whole entry, looked up): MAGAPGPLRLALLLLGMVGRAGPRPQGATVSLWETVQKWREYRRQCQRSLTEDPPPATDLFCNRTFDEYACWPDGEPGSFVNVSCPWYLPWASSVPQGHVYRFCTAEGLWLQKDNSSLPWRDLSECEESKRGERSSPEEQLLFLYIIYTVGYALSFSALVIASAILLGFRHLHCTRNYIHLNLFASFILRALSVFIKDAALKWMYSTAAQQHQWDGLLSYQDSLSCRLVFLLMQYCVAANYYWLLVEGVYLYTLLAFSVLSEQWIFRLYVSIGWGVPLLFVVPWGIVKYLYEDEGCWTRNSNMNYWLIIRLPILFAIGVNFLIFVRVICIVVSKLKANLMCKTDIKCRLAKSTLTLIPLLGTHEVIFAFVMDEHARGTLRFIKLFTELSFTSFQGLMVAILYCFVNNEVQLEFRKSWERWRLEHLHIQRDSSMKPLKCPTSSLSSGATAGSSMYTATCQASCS
BRCA1 expr up: activators of BRCA1 expression | MCF7-BRCA1-FFLuc reporter, luminescence, 48 h; response scale: scaled: vehicle 0%, 10 µM genistein 100% | Potency, µM (top dose mostly 46.1 µM), for inactives: top-dose activation, most hits filed as activators | hit rate 1.1% among 380,000 | AID 624202; note: nearly all actives have a fitted effect of over 80% in size
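Activators of BRCA1 expression were detected as increased firefly luciferase luminescence in engineered MCF7 cells after 48 h compound incubation. Signals were scaled to genistein 10 microM as full activation.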
GLP-1R inv ag: GLP-1 receptor (human) inverse agonism | HEK293 GLP-1R CRE-luciferase, luminescence, 24 h; GLP-1R form is constitutively active | Potency, µM (titrated, usually from 38.3 µM), for the others: top-dose activity change, negative = inhibition, hits mostly inhibitors | P43220 | AID 624417 | hit rate 1.6% among 410,000; note: % is set by controls: 0 for no effect and ±100 for the full control effect; nearly all actives have a fitted effect of over 55% in size
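Cells are plated, allowed 12 hours at 37 deg C, then treated with compounds for 24 hr before luciferase detection reagent is added and luminescence is read after 12 min at room temperature. The HEK293 line carries constitutively active GLP-1R with a cAMP-responsive reporter.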
An asterisk follows results filed as active; ? = inconclusive; nt = not tested or not shown; ! = a repeat was not active. This is a sample that favours compounds with a hit; in the whole collection about 2.7% have one here. Calls come from the whole dose curve; as a rule, active = well fitted curve in the direction sought with a large enough effect; inconclusive = small, poorly fitted or top-dose-only effect, or another doubt; inactive = no such curve, though single readings can be large; an effect the other way counts as inactive or inconclusive. Potency is the fitted concentration of half-maximal effect.

SMILES | a7 integrin act | GLP1R cytotox | GLP-1R agonist | BRCA1 expr up | GLP-1R inv ag
COCCNC(=O)c1noc2c1CCc1cc(OC)ccc1-2 | 2.0% | -1.1% | 8.1% | 2.24µM* | 0.0%
COc1ccccc1/C=C/c1ccnc2ccccc12 | nt | nt | nt | 0.0% | nt
O=C(Cc1ccc(Cl)cc1)NCCc1ccc(F)cc1 | -8.2% | -5.8% | 1.5% | -0.9% | ?
Cc1ccc(NC(=O)C2(c3ccccc3)CCCC2)nc1 | 2.2% | -7.5% | 0.2% | -12.6% | 3.55µM*
CC(C)CCC(O)(CCC(C)C)C(=O)NNc1ccccc1 | 3.5% | -5.1% | -2.9% | -41.8% | ?
CC(C)(C)c1nnc(NC(=O)COc2ccc3c(c2)OCO3)s1 | 28.0% | 8.5% | -0.6% | 2.51µM* | ?
Cc1c(NC(=O)C(F)(F)F)ccc2nc3c(=O)n(C)c(=O)n(C)c3nc12 | nt | 4.9% | nt | nt | 44.1%
COc1ccc(-c2onc(C)c2C)cc1S(=O)(=O)N(C)Cc1ccco1 | nt | -8.0% | nt | nt | -2.8%
CCOC(=O)c1cc2c(ccn2C)n1CC(=O)N(Cc1ccccc1)c1ccccc1 | -26.5% | -2.8% | 0.8% | -19.9% | 12.6µM*
OCC1(Cc2ccccc2F)CCCN(Cc2c(F)ccc(F)c2F)C1 (configuration not stated) | 0.1% | 13.3% | 5.5% | -19.9% | 11.2µM*
CN(CC(=O)Nc1cccc(F)c1)CC(=O)Nc1cccc(S(=O)(=O)N2CCCCC2)c1 | 0.0% | -24.0% | -1.4% | -46.7% | 7.94µM*
CC(=O)c1cccc(NS(=O)(=O)c2cc(-c3onc(C)c3C)ccc2C)c1 | nt | -14.0% | nt | nt | ?
COc1ccc(NC(=O)CSc2nnc(-c3cccs3)o2)cc1 | nt | 1.3% | nt | nt | 23.8%
COc1ccc(OCc2nc3ccccc3n2Cc2ccccc2Cl)cc1 | nt | 5.4% | -3.7% | -7.2% | -14.1%
COc1ccc(CNC(=O)c2cc3cccc4c3n2CC(C)S4)cc1 (configuration not stated) | nt | 0.2% | nt | nt | ?
Cc1cccc(C)c1OCC(=O)N(Cc1ccc(Cl)cc1)CC1CCCO1 (configuration not stated) | nt | 4.6% | nt | nt | ?
COc1ccccc1-c1cc(C(F)(F)F)nc(S(=O)(=O)CCCC(=O)Nc2cccnc2Cl)n1 | -72.3% | 8.91µM* | -2.8% | -45.3% | ?
Cc1ccc(C(C)C)c(OCC(=O)Nc2ccc(S(=O)(=O)Nc3onc(C)c3C)cc2)c1 | nt | -5.2% | nt | nt | -29.9%
CCOc1ccc(NS(=O)(=O)c2cccc(C(=O)N3CCN(C/C=C/c4ccccc4)CC3)c2)cc1 | -34.6% | -29.1% | -10.7% | -75.8% | 10µM*
O=C(O)c1cc(-c2ccco2)nc2ccccc12 | 7.1% | -10.2% | -1.6% | 13.6% | 2.3%
COc1ccccc1NC(=S)NCCSc1ccc(C)cc1 | -12.1% | ? | 1.2% | -16.9% | 11.2µM*
COc1ccccc1NC(=O)CSc1nnc(-c2ccoc2C)o1 | 4.9% | -10.3% | -1.5% | 7.94µM* | 9.9%
CC(=O)Cn1cnc2c(cnn2-c2ccc(C)c(C)c2)c1=O | -34.7% | 0.6% | 12.1% | 5.01µM* | 0.9%
CC1CCN(CC(=O)Nc2ccc(N3CCCCCC3)cc2)CC1 | -6.8% | -27.1% | 23.4% | -8.8% | 2.82µM*
CC(C)(C)c1ccc(NC(=O)C2=CC=CN3CCS(=O)(=O)N=C23)cc1 | 0.0% | 3.7% | -4.7% | 10µM* | 8.1%
SMILES | a7 integrin act | GLP1R cytotox | GLP-1R agonist | BRCA1 expr up | GLP-1R inv ag
Cc1ccc(NC(CNS(=O)(=O)c2ccc(Cl)cc2)c2ccccc2)cc1 (configuration not stated) | -41.5% | 5.6% | -25.6% | -64.5% | ?
CCOC(=O)c1c(C)nc2sc(C(=O)Nc3ccc(OC)cc3)c(N)c2c1-c1ccc(OC)cc1 | -13.7% | -11.0% | -8.0% | -40.5% | -13.9%
CCN(Cc1ccccc1)C(=O)c1cccc(S(=O)(=O)N2CCN(Cc3ccccc3)CC2)c1 | -2.4% | 9.2% | 1.5% | -28.0% | ?
CC[C@H](C)[C@@H]1NC(=O)[C@@H](CC(C)C)NC(=O)[C@H](C(C)C)NC(=O)[C@H]2CSSC[C@H](NC1=O)C(=O)N2 | nt | ? | -13.4% | -73.8% | 3.98µM*
Cc1nc2cc(-c3ccccc3)nn2c(C)c1CCC(=O)NCc1cccc(Cl)c1 | nt | -5.1% | 0.5% | -9.2% | -6.0%
COC(=O)[C@H](C)NC(=O)Nc1cccc(C(F)(F)F)c1 | 12.9% | -2.0% | -3.1% | 4.0% | 1.9%
Cc1ccc(C(=O)Nc2ncc([N+](=O)[O-])s2)cc1 | 23.5% | -23.7% | -6.5% | ? | 1.12µM*
CCOc1nc(Nc2ccc(F)cc2)nc(N2CCN(c3ccc(OC)cc3)CC2)n1 | -5.7% | -13.3% | -8.9% | -41.9% | ?
CNc1nc(NCc2ccco2)c2ccccc2n1 | nt | nt | nt | -46.9% | nt
O=C(/C=C/c1ccccc1Cl)Nc1cccc(S(=O)(=O)NC2=NCCCCC2)c1 | -5.7% | -5.0% | 9.3% | -22.4% | 10µM*
O=C(CCc1ccccc1)NCCSc1ccccc1 | 12.5% | -3.5% | 13.9% | 5.62µM* | ?
C/C(=N\NC(=O)c1cc2c(s1)CCC(C)C2)c1ccc[nH]1 (configuration not stated) | 31.4% | 12.8% | 21.6% | 5.01µM* | -2.1%
CCC(=O)N1CCc2cc(CNC(=O)c3ccc(F)cc3)ccc21 | nt | 1.3% | nt | nt | 6.6%
O=C(COc1ccc(Br)cc1CNCCc1ccccc1)NCc1ccccc1 | -59.9% | ? | 2.8% | -12.0% | 10µM*
COc1ccccc1-c1sc2cc3c(cc2c1-c1ccc(OCCN2CCCCC2)cc1)OCO3 | -43.8% | ? | 10.2% | -50.0% | 12.6µM*
COc1ccc(C(=O)Nc2nnc(SCc3cc(=O)c4cccc(F)c4[nH]3)s2)cc1 | nt | -0.7% | nt | nt | 0.4%
O=C(NNc1cccc(Cl)n1)c1cccnc1Cl | -1.0% | 2.5% | -3.3% | 1.6% | 0.0%
N#Cc1nc(-c2ccco2)oc1N1CCCC1 | -16.7% | -5.0% | -3.0% | -52.6% | 29.3%
CC(=O)c1sc(NC(=O)c2ccc(Cl)cc2)nc1C | -29.7% | -1.5% | 9.6% | 3.16µM* | 12.5%
Cc1ccc(-n2ncc(C(=O)Nc3cc(Cl)cc(Cl)c3)c2C2CCNCC2)cc1C | -68.7% | -18.4% | 23.6% | -90.6% | ?
O=C(O)c1cc(NC(=O)c2ccc([N+](=O)[O-])cc2)cc(NC(=O)c2ccc([N+](=O)[O-])cc2)c1 | 17.4% | 0.2% | -0.3% | -8.6% | 15.5%
O=C(NCCc1cccs1)c1ccc(Cl)cc1 | 9.2% | -8.4% | -0.6% | ? | 10µM*
CCCN(CCC)CCCNC(=O)Cn1cnc2onc(-c3ccc(F)cc3)c2c1=O | nt | 2.8% | 7.9% | 2.0% | ?
COc1ccc2nc(C)cc(Nc3ccccc3O)c2c1 | -59.9% | ? | -1.0% | 22.0% | ?
COc1ccc(NC(=S)NC(=O)c2ccccc2Cl)cc1 | ? | -29.8% | -7.5% | 12.6µM* | 10.2%
O=CC(=O)c1ccc(Br)cc1 | nt | nt | nt | 5.9% | nt

Bioassay records deposited in PubChem by National Center for Advancing Translational Sciences (NCATS).
